Hit rate of the full screen: of about 5,500 compounds, about 2,000 (36%) were called active. Another 18% or so got no clear call; they are omitted. Cut-off read from the data, not from the text of the source: active = normalized growth mostly below about 0.91 (no sharp cut-off); inconclusive = no clear call, values can overlap the other calls; inactive = mostly above about 0.92. Some of the results follow.
Experiment: chemical genetic growth profiling, strain panel (AID 1159580);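 note: tested at 20 µM; growth read once vehicle control cultures reached saturation at 30 °C; 1 = growth at the plate median or of vehicle wells; lower values mean less growth of the strain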
Details: growth OD

Measured: normalized growth

CN(C)CCc1c[nH]c2ccc(CS(=O)(=O)N3CCCC3)cc12
inactive: S. cerevisiae deletion strains, locus YJR075W, strain HOC1, active compounds read low 1 | S. cerevisiae deletion strains, locus YKL009W, strain mrt4, active compounds read low 0.992 | S. cerevisiae deletion strains, locus YKL068W, active compounds read low 0.987 | S. cerevisiae deletion strains, locus YKL085W, strain MDH1 (second series), active compounds read low 0.983 | S. cerevisiae deletion strains, locus YKL085W, strain MDH1, active compounds read low 0.983 | S. cerevisiae deletion strains, locus YKL160W, strain elf1, active compounds read low 1.03 | S. cerevisiae deletion strains, locus YKL190W, strain CNB1, active compounds read low 1 | S. cerevisiae deletion strains, locus YKR001C, strain vps1, active compounds read low 0.988 | S. cerevisiae deletion strains, locus YKR026C, strain gcn3, active compounds read low 0.976 | S. cerevisiae deletion strains, locus YKR091W, strain srl3, active compounds read low 1.01 | S. cerevisiae deletion strains, locus YLL001W, strain dnm1, active compounds read low 0.971 | S. cerevisiae deletion strains, locus YLL026W, active compounds read low 0.98 | S. cerevisiae deletion strains, locus YLL041C, strain sdh2, active compounds read low 1 | S. cerevisiae deletion strains, locus YLR027C, strain aat2, active compounds read low 0.997 | S. cerevisiae deletion strains, locus YLR039C, strain RIC1, active compounds read low 0.971 | S. cerevisiae deletion strains, locus YLR058C, strain SHM2, active compounds read low 0.991 | S. cerevisiae deletion strains, locus YLR102C, strain apc9, active compounds read low 0.995 | S. cerevisiae deletion strains, locus YLR113W, strain HOG1, active compounds read low 0.979 | S. cerevisiae deletion strains, locus YLR221C, strain rsa3, active compounds read low 0.96 | S. cerevisiae deletion strains, locus YLR258W, strain gsy2, active compounds read low 1 | S. cerevisiae deletion strains, locus YLR262C, strain YPT6 (second series), active compounds read low 1 | S. cerevisiae deletion strains, locus YLR262C, strain YPT6, active compounds read low 0.968 | S. cerevisiae deletion strains, locus YLR268W, strain sec22, active compounds read low 0.971 | S. cerevisiae deletion strains, locus YLR320W, strain mms22, active compounds read low 0.945 | S. cerevisiae deletion strains, locus YLR330W, strain CHS5, active compounds read low 0.988 | S. cerevisiae deletion strains, locus YLR342W, strain FKS1 (second series), active compounds read low 1.02 | S. cerevisiae deletion strains, locus YLR342W, strain FKS1, active compounds read low 1.01 | S. cerevisiae deletion strains, locus YLR357W, strain rsc2, active compounds read low 1.01 | S. cerevisiae deletion strains, locus YLR370C, strain arc18, active compounds read low 0.992 | S. cerevisiae deletion strains, locus YLR371W, strain rom2, active compounds read low 0.983 | S. cerevisiae deletion strains, locus YLR384C, strain iki3, active compounds read low 0.983 | S. cerevisiae deletion strains, locus YLR418C, strain cdc73, active compounds read low 0.959 | S. cerevisiae deletion strains, locus YML016C, strain PPZ1, active compounds read low 0.987 | S. cerevisiae deletion strains, locus YML032C, strain rad52, active compounds read low 0.99 | S. cerevisiae deletion strains, locus YML120C, strain ndi1, active compounds read low 0.972 | S. cerevisiae deletion strains, locus YML124C, strain tub3, active compounds read low 0.979 | S. cerevisiae deletion strains, locus YMR058W, strain fet3, active compounds read low 0.976 | S. cerevisiae deletion strains, locus YMR078C, strain ctf18, active compounds read low 0.986 | S. cerevisiae deletion strains, locus YMR125W, strain sto1, active compounds read low 0.999 | S. cerevisiae deletion strains, locus YMR129W, active compounds read low 0.98 | S. cerevisiae deletion strains, locus YMR205C, strain PFK2, active compounds read low 0.967 | S. cerevisiae deletion strains, locus YMR223W, strain ubp8, active compounds read low 0.996 | S. cerevisiae deletion strains, locus YMR231W, strain pep5, active compounds read low 0.991 | S. cerevisiae deletion strains, locus YMR263W, strain SAP30, active compounds read low 1.01 | S. cerevisiae deletion strains, locus YMR307W, strain GAS1, active compounds read low 0.994 | S. cerevisiae deletion strains, locus YNL067W, strain RPL9B, active compounds read low 1.03 | S. cerevisiae deletion strains, locus YNL071W, strain lat1, active compounds read low 0.985 | S. cerevisiae deletion strains, locus YNL128W, strain TEP1, active compounds read low 1 | S. cerevisiae deletion strains, locus YNL153C, strain GIM3, active compounds read low 0.995 | S. cerevisiae deletion strains, locus YNL183C, strain NPR1, active compounds read low 0.926 | S. cerevisiae deletion strains, locus YNL209W, strain ssb2, active compounds read low 0.974 | S. cerevisiae deletion strains, locus YNL233W, strain BNI4, active compounds read low 0.988 | S. cerevisiae deletion strains, locus YNL248C, strain rpa49, active compounds read low 1.03 | S. cerevisiae deletion strains, locus YNL250W, strain rad50, active compounds read low 0.986 | S. cerevisiae deletion strains, locus YNL271C, strain bni1, active compounds read low 0.984 | S. cerevisiae deletion strains, locus YNL298W, strain CLA4, active compounds read low 0.981 | S. cerevisiae deletion strains, locus YNL307C, strain MCK1, active compounds read low 0.985 | S. cerevisiae deletion strains, locus YNL322C, strain KRE1 (second series), active compounds read low 1.02 | S. cerevisiae deletion strains, locus YNL322C, strain KRE1, active compounds read low 0.999 | S. cerevisiae deletion strains, locus YNR049C, strain mso1, active compounds read low 0.997 | S. cerevisiae deletion strains, locus YNR052C, strain pop2, active compounds read low 0.992 | S. cerevisiae deletion strains, locus YOL006C, strain TOP1, active compounds read low 0.959 | S. cerevisiae deletion strains, locus YOL012C, strain htz1 0.726 | S. cerevisiae deletion strains, locus YOL147C, strain pex11, active compounds read low 0.995 | S. cerevisiae deletion strains, locus YOR001W, strain rrp6, active compounds read low 0.938 | S. cerevisiae deletion strains, locus YOR061W, strain CKA2, active compounds read low 0.994 | S. cerevisiae deletion strains, locus YOR069W, strain VPS5, active compounds read low 0.992 | S. cerevisiae deletion strains, locus YOR070C, strain gyp1, active compounds read low 1 | S. cerevisiae deletion strains, locus YOR080W, strain dia2, active compounds read low 1 | S. cerevisiae deletion strains, locus YOR083W, strain WHI5, active compounds read low 1 | S. cerevisiae deletion strains, locus YOR106W, strain vam3, active compounds read low 1.04 | S. cerevisiae deletion strains, locus YOR136W, strain idh2, active compounds read low 0.983 | S. cerevisiae deletion strains, locus YOR144C, strain elg1, active compounds read low 0.981 | S. cerevisiae deletion strains, locus YOR184W, strain ser1, active compounds read low 0.989 | S. cerevisiae deletion strains, locus YOR231W, strain MKK1, active compounds read low 0.957 | S. cerevisiae deletion strains, locus YOR265W, strain rbl2, active compounds read low 0.99 | S. cerevisiae deletion strains, locus YOR270C, strain vph1, active compounds read low 0.945 | S. cerevisiae deletion strains, locus YOR290C, strain snf2, active compounds read low 1.02 | S. cerevisiae deletion strains, locus YOR316C, strain cot1, active compounds read low 0.989 | S. cerevisiae deletion strains, locus YPL051W, strain arl3, active compounds read low 1.02 | S. cerevisiae deletion strains, locus YPL055C, strain LGE1, active compounds read low 1.02 | S. cerevisiae deletion strains, locus YPL078C, strain atp4, active compounds read low 1.02 | S. cerevisiae deletion strains, locus YPL106C, strain sse1, active compounds read low 1.02 | S. cerevisiae deletion strains, locus YPL240C, strain hsp82, active compounds read low 0.985 | S. cerevisiae deletion strains, locus YPL241C, strain CIN2, active compounds read low 1.03 | S. cerevisiae deletion strains, locus YPL256C, strain CLN2, active compounds read low 0.959 | S. cerevisiae deletion strains, locus YPR119W, strain clb2, active compounds read low 0.994 | S. cerevisiae deletion strains, locus YPR141C, strain kar3, active compounds read low 0.983 | S. cerevisiae deletion strains, locus YPR163C, strain tif3, active compounds read low 0.985 | S. cerevisiae deletion strains, locus YPR167C, strain met16, active compounds read low 0.982 | S. cerevisiae deletion strains, strain wtn01, active compounds read low 0.99 | S. cerevisiae strains, strain wild type, active compounds read low 1.02

Reference: PubChem BioAssay AID1159580 (chemical genetic matrix, 2015)
